Inconclusive results are not listed. Active and inactive are the calls of the source. Unless noted, calls follow the shape of the dose curve; as a rule, active = well fitted curve in the direction sought with a large enough effect; inconclusive = small, poorly fitted or top-dose-only effect, or another doubt; inactive = no such curve, though single readings can be large; an effect the other way counts as inactive or inconclusive.
How the values were obtained:
[1] = qHTS for Inhibitors of Plasmodium falciparum (GB4) proliferation (AID 504315); also: nearly all actives have a fitted effect of over 50% in size; also: potency is read from the fitted curve at half-maximal effect;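 as to activity change, negative = inhibition: 0% = DMSO vehicle and -100% = 0.29 µM artemisinin control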
Outline: (§1)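 Erythrocytes infected with P. falciparum line (0.3% parasitemia, 2.5% hematocrit final) incubated with compounds 72 h at 37 °C, 5% CO2; SYBR Green lysis buffer added, fluorescence read next day. Normalized to 0.29 uM artemisinin and DMSO.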

[2] = qHTS for Inhibitors of Plasmodium falciparum (7G8) proliferation (AID 504316); also: nearly all actives have a fitted effect of over 65% in size; also: potency is read from the fitted curve at half-maximal effect;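 as to activity change, negative = inhibition: series mostly up to about 6.7 µM; 0% = DMSO vehicle and -100% = 0.29 µM artemisinin full kill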
Outline: as §1

[3] = qHTS for Inhibitors of Plasmodium falciparum (CP250) proliferation (AID 504320);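 also: plate controls were DMSO vehicle for no effect and 0.29 µM artemisinin control for full effect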
Outline: as §1

[4] = target: Atrial natriuretic peptide receptor 1 (Homo sapiens) (UniProt P16066); assay: Natriuretic polypeptide receptor (hNpr1) antagonism - Pilot CMLD screen (AID 1347052; calls by dose curve;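 also: HEK293 cells with hNpr1 stimulated by hNppA peptide at 0.1 nM; cGMP level read as GloSensor luciferase luminescence after agonist stimulation; series mostly up to about 9.2 µM; % is scaled to controls: 0 for no effect and ±100 for the full control effect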)
Sequence of Atrial natriuretic peptide receptor 1 (Homo sapiens) (P16066 whole entry, looked up): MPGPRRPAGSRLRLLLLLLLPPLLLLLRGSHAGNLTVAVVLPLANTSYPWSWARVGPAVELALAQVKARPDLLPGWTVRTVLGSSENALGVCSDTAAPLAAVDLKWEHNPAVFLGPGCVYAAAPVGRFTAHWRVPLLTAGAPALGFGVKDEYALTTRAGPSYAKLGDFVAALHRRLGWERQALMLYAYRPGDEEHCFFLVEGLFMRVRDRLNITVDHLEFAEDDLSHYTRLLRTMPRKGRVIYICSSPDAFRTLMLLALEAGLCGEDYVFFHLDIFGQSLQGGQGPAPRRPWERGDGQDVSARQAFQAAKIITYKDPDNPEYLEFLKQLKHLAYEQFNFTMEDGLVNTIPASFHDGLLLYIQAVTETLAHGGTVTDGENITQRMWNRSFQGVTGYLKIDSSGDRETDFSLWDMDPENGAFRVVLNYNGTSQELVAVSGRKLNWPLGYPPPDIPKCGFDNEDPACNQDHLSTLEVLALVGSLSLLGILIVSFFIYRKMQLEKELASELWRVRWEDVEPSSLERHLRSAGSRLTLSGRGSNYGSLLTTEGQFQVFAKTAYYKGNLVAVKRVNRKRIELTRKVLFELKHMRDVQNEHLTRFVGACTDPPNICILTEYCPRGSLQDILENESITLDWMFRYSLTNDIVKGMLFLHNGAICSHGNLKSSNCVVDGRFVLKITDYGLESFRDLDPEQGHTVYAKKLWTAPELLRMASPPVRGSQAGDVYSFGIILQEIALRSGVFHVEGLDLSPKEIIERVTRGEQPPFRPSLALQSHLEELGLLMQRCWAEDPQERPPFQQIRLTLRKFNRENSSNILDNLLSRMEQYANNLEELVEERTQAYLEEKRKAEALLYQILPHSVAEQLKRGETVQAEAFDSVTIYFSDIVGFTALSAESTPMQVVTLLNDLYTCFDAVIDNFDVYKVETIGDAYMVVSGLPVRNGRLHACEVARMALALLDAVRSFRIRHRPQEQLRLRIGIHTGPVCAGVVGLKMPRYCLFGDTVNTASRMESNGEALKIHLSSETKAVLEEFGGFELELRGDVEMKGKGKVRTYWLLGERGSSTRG

[5] = qHTS for Inhibitors of Plasmodium falciparum (HB3) proliferation (AID 504318); also: nearly all actives have a fitted effect of over 60% in size; also: potency is read from the fitted curve at half-maximal effect;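 as to activity change, negative = inhibition: 0% = DMSO vehicle and -100% = artemisinin control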
Outline: as §1

[6] = target: Cytochrome P450 2C9 (Homo sapiens) (UniProt P11712); assay: qHTS Assay for Inhibitors and Substrates of Cytochrome P450 2C9 (AID 883); also: nearly all actives have a fitted effect of over 60% in size; also: potency is read from the fitted curve at half-maximal effect; as to activity change, negative = inhibition: % is scaled to controls: 0 for no effect and ±100 for the full control effect
Sequence of Cytochrome P450 2C9 (Homo sapiens) (P11712 whole entry, looked up): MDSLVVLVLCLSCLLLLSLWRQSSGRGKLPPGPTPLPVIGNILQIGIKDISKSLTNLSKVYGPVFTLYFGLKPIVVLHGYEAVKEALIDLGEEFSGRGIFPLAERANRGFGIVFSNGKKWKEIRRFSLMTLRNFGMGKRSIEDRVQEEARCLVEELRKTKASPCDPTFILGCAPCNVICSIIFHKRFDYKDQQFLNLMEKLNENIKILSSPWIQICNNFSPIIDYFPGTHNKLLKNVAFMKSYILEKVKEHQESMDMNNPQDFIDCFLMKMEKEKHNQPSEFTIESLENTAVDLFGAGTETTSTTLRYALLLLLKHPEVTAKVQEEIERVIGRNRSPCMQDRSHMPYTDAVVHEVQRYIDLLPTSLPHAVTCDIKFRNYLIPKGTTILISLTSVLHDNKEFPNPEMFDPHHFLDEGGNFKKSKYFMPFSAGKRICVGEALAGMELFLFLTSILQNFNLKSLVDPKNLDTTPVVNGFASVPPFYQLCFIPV
Outline: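 Turnover of Luciferin-H (100uM, KM) by 10nM human CYP2C9 was measured over 60 min at 37C with NADPH regeneration; inhibitors and some substrates reduce luminescence. Data normalized to sulphaphenazole 57uM.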

[7] = target: Cytochrome P450 2C19 (Homo sapiens) (UniProt P33261); assay: qHTS Assay for Inhibitors and Substrates of Cytochrome P450 2C19 (AID 899); also: nearly all actives have a fitted effect of over 60% in size; also: potency is read from the fitted curve at half-maximal effect; as to activity, negative = inhibition: % is scaled to controls: 0 for no effect and ±100 for the full control effect
Sequence of Cytochrome P450 2C19 (Homo sapiens) (P33261 whole entry, looked up): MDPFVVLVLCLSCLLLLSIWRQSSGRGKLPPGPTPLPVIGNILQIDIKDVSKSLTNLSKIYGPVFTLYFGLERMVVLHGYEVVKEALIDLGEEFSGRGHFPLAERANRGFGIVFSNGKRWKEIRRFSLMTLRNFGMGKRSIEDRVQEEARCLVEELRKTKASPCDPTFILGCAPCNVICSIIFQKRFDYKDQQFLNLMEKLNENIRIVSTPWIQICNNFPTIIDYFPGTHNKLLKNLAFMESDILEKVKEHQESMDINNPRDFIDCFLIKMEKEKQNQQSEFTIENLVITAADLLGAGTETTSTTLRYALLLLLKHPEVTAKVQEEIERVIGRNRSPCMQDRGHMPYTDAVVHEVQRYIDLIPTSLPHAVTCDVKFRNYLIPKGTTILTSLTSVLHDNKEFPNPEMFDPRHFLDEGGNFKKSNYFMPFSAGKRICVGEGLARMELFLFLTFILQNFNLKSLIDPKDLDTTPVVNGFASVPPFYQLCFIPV
Outline: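 Reactions contain 5nM enzyme, 10uM Luciferin-H EGE (KM) and 50mM KPO4; compound preincubates 10 min at 37C, NADPH regeneration starts turnover for 60 min. Luminescence after detection reagent gives activity.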

[8] = target: Cytochrome P450 3A4 (Homo sapiens) (UniProt P08684); assay: qHTS Assay for Inhibitors and Substrates of Cytochrome P450 3A4 (AID 884); also: series mostly up to about 57 µM; % is scaled to controls: 0 for no effect and ±100 for the full control effect; nearly all actives have a fitted effect of over 50% in size
Sequence of Cytochrome P450 3A4 (Homo sapiens) (P08684 whole entry, looked up): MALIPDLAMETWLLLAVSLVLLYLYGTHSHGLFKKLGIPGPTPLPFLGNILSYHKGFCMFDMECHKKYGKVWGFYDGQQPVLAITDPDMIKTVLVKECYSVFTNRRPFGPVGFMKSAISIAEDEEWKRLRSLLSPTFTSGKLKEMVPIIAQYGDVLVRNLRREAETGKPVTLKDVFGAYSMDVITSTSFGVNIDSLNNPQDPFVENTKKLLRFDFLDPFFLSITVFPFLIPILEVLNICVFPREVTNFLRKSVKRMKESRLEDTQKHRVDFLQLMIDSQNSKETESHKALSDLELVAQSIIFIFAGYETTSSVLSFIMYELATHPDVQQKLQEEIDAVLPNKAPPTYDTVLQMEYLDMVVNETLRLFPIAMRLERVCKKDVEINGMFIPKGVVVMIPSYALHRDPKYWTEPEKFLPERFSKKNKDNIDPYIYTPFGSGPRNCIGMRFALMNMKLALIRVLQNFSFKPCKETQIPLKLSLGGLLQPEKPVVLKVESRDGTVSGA
Outline: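 20 nM human CYP3A4 with 25 uM Luciferin-PPXE (at KM) in 200 mM KPO4, preincubated 10 min with compound; NADPH regeneration started a 60 min RT reaction. Luciferin detected by luminescence, normalized to 57 uM ketoconazole as full inhibition.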

CCN1C(=O)N(S(=O)(=O)C(F)(F)F)C(c2ccccc2)C(C(=O)OC)=C1C (centres undefined)
inactive: Potency [1] | Potency [2] | Potency [3] | Potency [4]

CC(C)(C)OC(=O)N1CCC[C@@H]1C(O)(c1ccccc1)c1ccccc1
inactive: Potency [1] | Potency [2] | Potency [3] | Potency [4]

CC1(OC(=O)C2CCCC2)C(=O)C=C2C=C(c3ccsc3)N(Cc3ccccc3)C=C2C1=O (centres undefined)
inactive: Potency [1] | Potency [2] | Potency [3] | Potency [4]

COc1cccc([C@H]2Oc3ccc(OC)cc3C(=NO[C@H](C)CN3CCCc4nc(C)c(C)cc43)[C@H]2O)c1
inactive: Potency [1] | Potency [5] | Potency [3] | Potency [4]

COc1cc(CO[C@H]2C=C[C@@H](c3ccccc3)O[C@H]2CO)cc(OC)c1
inactive: Potency [1] | Potency [2] | Potency [3] | Potency [4]

O=C1CCCC=C1[C@@H](O)CCOC(c1ccccc1)(c1ccccc1)c1ccccc1
active: Potency [6] 0.794 µM | Potency [7] 0.251 µM | Potency [1] 1.51 µM | Potency [2] 1.69 µM | Potency [5] 1.51 µM
inactive: Potency [4]

CC(CCC(=O)OC[C@H]1O[C@H](C#Cc2ccccc2)C=C[C@H]1Oc1ccc(C)cc1)=NO[C@H](C)c1cn([C@@H]2COC[C@@H]2O)nn1
inactive: Potency [1] | Potency [2] | Potency [3] | Potency [4]

Cc1c(O)c(=O)ccn1Cc1ccccc1
inactive: activity change, negative = inhibition [6] -0.343% [at 11.4 µM] | activity change, negative = inhibition [8] -6.33% [at 11.4 µM] | activity, negative = inhibition [7] 38.4% [at 11.4 µM] | Potency [1] | Potency [2] | Potency [4]

COc1ccc([C@]23Cc4cc(OC)c(OC)cc4[C@H](O2)c2c(cc(C)oc2=O)O3)cc1
inactive: Potency [1] | Potency [5] | Potency [3] | Potency [4]

CCN1C(=NCc2cccc(C(F)(F)F)c2)NC(c2cccc(F)c2)C(C(=O)OC)=C1C (centres undefined)
active: Potency [1] 0.757 µM
inactive: Potency [5] | Potency [4]

CC(=O)OC[C@H]1O[C@H](C#Cc2ccccc2Cl)C=C[C@H]1OC(C)=O
inactive: Potency [1] | Potency [5] | Potency [4]

C[C@H]1CC[C@H]2C(=O)N[C@H](Cc3ccccc3)C(=O)N2[C@H]1c1ccccc1
inactive: Potency [1] | Potency [5] | Potency [3] | Potency [4]

COC1=C[C@H](C(=O)N[C@H]2CCCC[C@H]2NC(C)=O)[C@H](C)[C@@H](c2ccccc2)CC1=O
inactive: Potency [1] | Potency [2] | Potency [3] | Potency [4]

COc1ccc2c3c(c(=O)oc2c1)[C@H]1O[C@](CCCCN2C(=O)c4ccccc4C2=O)(Cc2cc(OC)c(OC)cc21)O3
active: Potency [1] 2.69 µM | Potency [5] 1.51 µM
inactive: Potency [4]

CCCNC(=O)OC[C@H]1O[C@H](CCON=C2C[C@@H](O)[C@@H](O)[C@@H]3[C@H]4C(=O)N(CC)C(=O)[C@@H]4CC[C@H]23)C=C[C@H]1Oc1ccc(OC)cc1
inactive: Potency [1] | Potency [2] | Potency [3] | Potency [4]

COC(=O)c1ccc(CN2C(=O)[C@]3(OCCC=C[C@@H]3C)c3cc(OC)ccc32)cc1
inactive: Potency [1] | Potency [2] | Potency [3] | Potency [4]

O=C1C2=C(C(=O)c3ccccc31)[C@H]1O[C@](c3ccsc3)(Cc3c1ccc1ccccc31)O2
inactive: Potency [1] | Potency [5] | Potency [3] | Potency [4]

CC(C)[C@@H](OCc1ccccc1)[C@H](C)CON=C1[C@H]2CCn3c(=O)n(-c4ccccc4)c(=O)n3[C@@H]2[C@H](O)[C@@H]2O[C@H]12
inactive: Potency [1] | Potency [5] | Potency [4]

O=C1CCCC2=C1[C@H]1O[C@](c3ccsc3)(Cc3c1ccc1ccccc31)O2
inactive: Potency [1] | Potency [5] | Potency [3] | Potency [4]

C=CCNC(=O)N1CCc2nc(-c3ccc(OC)cc3C)c3c(c2C1)CO[C@@H](c1ccccc1)C3
active: Potency [2] 1.51 µM
inactive: Potency [1] | Potency [3] | Potency [4]

CC1(OC(=O)C2CCCC2)C(=O)C=C2C=C(c3ccsc3)N(C3CCCCC3)C=C2C1=O (centres undefined)
inactive: Potency [1] | Potency [2] | Potency [3] | Potency [4]

COC(=O)C(C(=O)OC)[C@@H]1O[C@@]23COC=C[C@]2(C)[C@@H]3c2ccccc21
inactive: Potency [1] | Potency [5] | Potency [3] | Potency [4]

O=C(NC(CC1=CCCCC1)c1ccc2ccccc2c1)C(F)(F)F (centres undefined)
inactive: Potency [1] | Potency [5] | Potency [3] | Potency [4]

COc1ccc([C@]23Cc4ccccc4[C@H](O2)c2c(cc(C)n(Cc4ccccc4)c2=O)O3)cc1
active: Potency [1] 2.13 µM
inactive: Potency [3] | Potency [4]

CCOC(=O)c1c(C(=O)OCC)c2c3ccccc3cc(C)n2c1C(=O)OC
inactive: Potency [1] | Potency [5] | Potency [3] | Potency [4]

CC1(OC(=O)c2ccc(Cl)nc2)C(=O)C=C2C=C(c3ccsc3)OC=C2C1=O (centres undefined)
inactive: Potency [1] | Potency [5] | Potency [3] | Potency [4]

C=C(C(=O)C(C)(C)O)C(O)c1ccc([N+](=O)[O-])cc1 (centres undefined)
inactive: Potency [1] | Potency [3] | Potency [4]

COc1cc([C@@H](NC(=O)C(F)(F)F)C2CCCCC=C2c2ccccc2)cc(OC)c1OC (some centres undefined)
inactive: Potency [1] | Potency [3] | Potency [4]

CC1=C[C@@H](COCc2ccccc2)O[C@@]2(C1)C(=O)N(CC1CC1)c1ccccc12
inactive: Potency [1] | Potency [3] | Potency [4]

COc1cc(CCN2C(=O)NC(c3cccc(C(F)(F)F)c3)C(C(C)=O)=C2C)cc(OC)c1OC (centres undefined)
inactive: Potency [1] | Potency [3] | Potency [4]

CC1(C)CC(=O)C2=C(C1)O[C@@]1(c3ccsc3)Cc3cc(C#N)ccc3[C@H]2O1
inactive: Potency [1] | Potency [5] | Potency [3] | Potency [4]
